Inconclusive results are not listed. A number with no mark means an inactive call. Activity calls are given as the source filed them. The call rests on the fitted dose curve; in most records, active means well fitted inhibition curve with a large enough effect; inconclusive means small, poorly fitted or top-dose-only effect; inactive means no such curve, though single readings can be large or run the other way.
Target: Tumor susceptibility gene 101 protein (Homo sapiens) (UniProt Q99816)
Test: qHTS Assay for Iinhibitors of HIV-1 Budding by Blocking the Interaction of PTAP/TSG101: Hit Validation in TR assay
Settings: Tsg101 binding domain + Texas Red-labeled PTAP peptide, fluorescence polarization, 20 min; series mostly up to 57.5 µM; activity change, negative = inhibition: at the top concentration
Procedure, shortened: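 Texas Red-PTAP peptide (50 nM) binding to Tsg101 binding domain (10 uM), both final, in pH 7.5 HEPES buffer, read as polarization after 20 min at room temperature; compounds pinned before peptide addition.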
On the % scale 0 is the no-effect control and ±100 the full control effect; potency means the concentration at half of the fitted maximal effect.

Tumor susceptibility gene 101 protein (Homo sapiens), sequence (Q99816 whole entry, looked up): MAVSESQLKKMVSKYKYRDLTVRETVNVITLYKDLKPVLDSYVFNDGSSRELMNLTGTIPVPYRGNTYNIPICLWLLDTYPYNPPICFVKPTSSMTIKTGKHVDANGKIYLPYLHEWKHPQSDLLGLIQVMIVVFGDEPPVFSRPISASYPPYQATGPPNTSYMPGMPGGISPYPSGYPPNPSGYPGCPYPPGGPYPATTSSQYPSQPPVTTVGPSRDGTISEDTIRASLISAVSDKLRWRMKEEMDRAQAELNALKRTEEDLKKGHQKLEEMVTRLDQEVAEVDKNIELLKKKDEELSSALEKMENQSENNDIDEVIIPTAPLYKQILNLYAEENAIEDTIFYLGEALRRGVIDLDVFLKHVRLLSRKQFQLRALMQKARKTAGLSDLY

Row | SMILES | activity change, negative = inhibition | Potency
1 | CC(OC(=O)c1c2c(nc3ccccc13)/C(=C\c1ccc3c(c1)OCO3)CCC2)C(=O)Nc1ccc(S(N)(=O)=O)cc1 (stereo not drawn) | 27.4% | 
2 | Cc1ccc(N2C3=C(C(=O)CC(C)(C)C3)C(c3cn(C)nc3C)C3=C2CC(C)(C)CC3=O)cc1 | -1.93% | 
3 | O=C1N=C(N2C=CC(=C3C=CNC=C3)C=C2)/C(=C/N=NC(=O)c2ccccc2O)S1 | 8.22% | 
4 | C=CCn1c(=O)[nH]c2nc3cc(N=CN(C)C)c(C)cc3nc2c1=O |  | 18.3 µM (active)
5 | O=c1oc2ccccc2cc1-c1nc(-c2cccs2)cs1 | -12.5% | 
6 | Cc1nc2nc(-c3cccs3)cn2nc1C | 5.54% | 
7 | CC(C)c1nnc(N2C(=O)C(O)=C(C(=O)c3cccs3)C2c2ccccc2)s1 (stereo not drawn) | 26.3% | 
8 | O=[N+]([O-])c1cc(Cl)cc(/C=N/NC(=S)Nc2ccc(S(=O)(=O)N3CCOCC3)cc2)c1O | -12.7% | 
9 | CC(=O)Nc1ccc(N=Cc2c(O)ccc3ccccc23)cc1 | 4.75% | 
10 | CN1C(=O)NC(c2ccccc2[N+](=O)[O-])C2=C1CCCC2=O (stereo not drawn) | 3.67% | 
11 | CCCN(CCC)S(=O)(=O)c1ccc(C(=O)OCCN2C(=O)c3cccc4c(N5CCOCC5)ccc(c34)C2=O)cc1 | -6.8% | 
12 | N#C/C(=C\c1ccccn1)c1nc2ccccc2s1 | 40.6% | 
13 | CCc1cccc2cc3c(N)c(C(=O)Nc4ccc(S(=O)(=O)N5CCCC5)cc4)sc3nc12 | -58.6% | 
14 | Cc1ccc(C)c2nc3sc(C(=O)N4CCCc5ccccc54)c(N)c3cc12 | 27.2% | 
15 | Cc1ccc(/C=C/C(=O)Nc2ccc(S(=O)(=O)Nc3onc(C)c3C)cc2)cc1 | -1.09% | 
16 | O=C1c2cccc3c(O)ccc(c23)C(=O)N1c1ccc(Cl)cc1 | -1.2% | 
17 | CNc1ccc2c3c(cccc13)C(=O)N(C)C2=O | 22.8% | 
18 | Cc1cccc(N2C(=O)c3cccc4c(N)ccc(c34)C2=O)c1 | -25.6% | 
19 | COc1ccc(-c2cc(C(=O)N3CC(C)CC(C)C3)c3ccccc3n2)cc1OC (stereo not drawn) | -13.2% | 

Row | SMILES | activity change, negative = inhibition | Potency
20 | Oc1ccc2nnc3c(Br)cnn3c2c1 | -3.06% | 
21 | Nc1c(C(=O)O)sc2nc(-c3ccccc3)cc(-c3ccc(Cl)cc3)c12 | -8.6% | 
22 | COc1ccc(/C(O)=C/c2nc3ccccc3n(-c3ccccc3)c2=O)cc1 | -4.86% | 
23 | COc1ccc(OC)c(/C=c2\sc3nc(-c4cccs4)nn3c2=O)c1 | -4.15% | 
24 | O=c1c(/C=C(\O)c2ccc(F)cc2)nc2ccccc2n1-c1ccccc1 | -4.58% | 
25 | COc1ccc(/C=C2/N=C(c3cccs3)OC2=O)cc1OC(C)C | 9.72% | 
26 | CSc1c(C#N)c(N)nc2sc(C(=O)c3ccc(Cl)c(Cl)c3)c(N)c12 | 8.16% | 
27 | CCCn1c(O)c(N=Nc2ccc3ccccc3n2)c2ccccc21 | -12.6% | 
28 | Cc1ccc(C2C3CN(C(C)C)CC=C3C(C#N)=C(N)C2(C#N)C#N)cc1 (stereo not drawn) | 5.49% | 
29 | COC(=O)c1c(NC(=O)CC2Nc3cc(C)c(C)cc3NC2=O)sc(C)c1C (stereo not drawn) |  | 2.91 µM (active)
30 | Cc1cccc(N2C(=O)c3cccc4c(N(C)CCO)ccc(c34)C2=O)c1 | -10.9% | 
31 | CC(C)(C)C(=O)c1sc2nc(-c3cccs3)cc(C(F)(F)F)c2c1N | -10.8% | 
32 | N=c1c(S(=O)(=O)c2ccc(Br)cc2)cc2c(=O)n3ccccc3nc2n1Cc1ccccc1 | -0.502% | 
33 | COc1ccc2c(C=Nc3c(C)n(C)n(-c4ccccc4)c3=O)c(O)n(Cc3ccco3)c(=O)c2c1 |  | inactive
34 | CCN1CCc2c(sc(NC(=O)Nc3ccc(Cl)c(Cl)c3)c2C(N)=O)C1 | -11.9% | 
35 | CC1=CC(=C(C#N)c2nc3ccccc3s2)C=C(C)N1Cc1ccco1 | 25.6% | 
36 | Fc1ccc(C2=CC(c3ccc(Br)o3)n3ncnc3N2)cc1 (stereo not drawn) | 0.977% | 
37 | COc1ccc(C(=O)c2sc3nc(C)cc(-c4cccs4)c3c2N)cc1OC | 29.2% | 
38 | CNc1c2cccc(C)c2nc2c(C(=O)NCCN(C)C)cccc12 | -2.06% | 
